# MITF primary: human MITF inhibition, primary screen; O75030; AlphaScreen MITF homodimerization, bead proximity signal; inhibition, % at 2.6 µM; hit rate 0.91% among 650,000; in the data active = inhibition above about 50%
# GPR151 ag: activates the human receptor GPR151. Q8TDV0. PathHunter beta-arrestin GPR151 cells, luminescence. activation, % at 11.2 µM. hit rate 1% among 650,000. AID 1508602; in the data active = activation above about 4.9%
# FBW7 activator: human FBW7 E3 ligase activation, primary screen. Q969H0. AlphaScreen FBW7–phospho-cyclin E peptide binding, activator screen. normalized activity (activation), % at 26.1 µM. hit rate 0.13% among 650,000. AID 1259310; in the data active = normalized activity above about 1.9%;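 also: purified mutant Fbw7 with reduced substrate affinity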
# TEAD-YAP block: TEAD-YAP interaction inhibition | HEK-TIYL cells, TEAD-Gal4/YAP UAS-luciferase luminescence | inhibition, % at 9.12 µM | hit rate 1.4% among 640,000; in the data active = inhibition above about 32%
# GPR151 conf act: human GPR151 activation, confirmation screen. 6,700 tested, under 10 active. shares compounds with GPR151 ag. GPR151 PathHunter beta-arrestin cells, luminescence, 90 min; % of EA-reagent control over plate median. activation, % at 11.2 µM;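 active = mean percent activation across replicates above the confirmation screen cutoff of 4.91%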
# GPR119 counter: activates human GPR119 in a GPR151 counter-screen. shares compounds with GPR151 ag. GPR119 PathHunter beta-arrestin cells, luminescence, 90 min; 0 = compound-well median, 100 = enzyme-acceptor control. activation, % at 11.2 µM. hit rate 0.3% among 6,700;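 active = mean percent activation in the counterscreen above 29.09%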;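 also: counterscreen on off-target GPR119 to flag nonselective hits from the GPR151 activator screen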
# Target sequence (Q8TDV5 whole entry, looked up): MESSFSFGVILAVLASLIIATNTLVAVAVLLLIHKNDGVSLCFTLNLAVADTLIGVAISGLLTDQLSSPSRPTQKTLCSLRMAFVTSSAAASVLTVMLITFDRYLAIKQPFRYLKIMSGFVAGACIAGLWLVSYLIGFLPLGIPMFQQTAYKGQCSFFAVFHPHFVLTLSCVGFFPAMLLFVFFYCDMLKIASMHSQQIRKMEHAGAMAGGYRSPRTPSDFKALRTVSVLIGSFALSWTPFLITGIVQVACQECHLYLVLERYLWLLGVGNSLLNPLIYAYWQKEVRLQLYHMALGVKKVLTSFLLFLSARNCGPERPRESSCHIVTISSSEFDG
# A number is an active result; - = inactive; . = no result given. In the library only some 3.4% were active in any assay of this set; here they are far more common.
SMILES,MITF primary,GPR151 ag,FBW7 activator,TEAD-YAP block,GPR151 conf act,GPR119 counter
CCCCCc1ccc(-c2ccc(C(=O)Oc3ccc(NC(C)=O)cc3)cc2)nc1,-,-,-,-,.,.
COc1cc(Br)cc(/C=N/NC(=O)c2ccc(F)cc2)c1O,-,-,-,-,.,.
CC1(C)C(=O)Nc2ccccc2N1C(=O)COC(=O)c1ccc([N+](=O)[O-])o1,-,5.7,-,-,-,-
CCOc1cccc(CN2CCC3(CC2)CC3C(=O)Nc2ccc(OC)c(Cl)c2)c1O (stereo unspecified),-,-,-,-,.,.
Cc1ccc(C2=NS(=O)(=O)N(C)C(C(=O)NCc3ccccn3)=C2)cc1,-,6.9,-,-,-,-
O=C(Nc1ccccc1)c1ccccc1OCC(O)Cn1c2ccccc2c2ccccc21 (stereo unspecified),-,12.5,-,-,-,-
N#C/C(=C\c1ccc(-c2ccccc2C#N)o1)C(N)=S,-,6.0,-,-,-,-
CCCNc1nc(N2CCN(c3ccccn3)CC2)nc2c1ncn2-c1ccsc1,-,-,-,-,.,.
O=C(CSc1nnc(-c2cccnc2)o1)c1cc2ccccc2oc1=O,-,6.2,-,-,-,-
CCOC(=O)C1(CC2CC2)CCN(Cc2ccc3ncccc3c2)CC1,-,-,-,-,.,.
C=CCn1c(N)c(C(=O)N2CCCCC2)sc1=S,-,-,-,-,.,.
CCOc1ccc(-c2n[nH]c(C)c2Oc2ccccc2)c(O)c1C,-,-,-,-,.,.
CC(=O)Nc1cc2ccccc2oc1=O,-,-,-,-,.,.
COC(=O)CC[C@H]1CN(Cc2cc(OC)ccc2OC)CC[C@H]1N1CCN(C)CC1,-,-,-,-,.,.
Cc1ccc(C(C)(C)C)c(OCCCn2ccnc2)c1,-,-,-,-,.,.
CCc1nccn1S(=O)(=O)c1cc(Br)c(C)cc1OC,-,-,-,-,.,.
c1cncc(CNc2nc(Nc3ccc(N4CCOCC4)cc3)nc3c2ncn3C2CCCCC2)c1,-,-,-,-,.,.
Cc1ccc(N2C(=O)SC(Nc3ccc(I)cc3)C2=O)cc1 (stereo unspecified),-,-,-,-,.,.
Cc1cc(C(=O)Nc2cc(Cl)ccc2O)on1,-,10,-,-,-,-
COc1ccc(-c2ccc(N(C)CC(OC)OC)nc2)cc1,-,-,-,-,.,.
CCc1c(C)sc2ncn(C3CCN(C(=O)CCn4nc(C)cc4C)CC3)c(=O)c12,-,-,-,-,.,.
COc1cc(/C=C2\SC(NC(C)=O)=NC2=O)ccc1OCc1ccc([N+](=O)[O-])cc1,-,-,-,-,.,.
CCOc1nc(NC(=O)NS(=O)(=O)c2ccccc2)nc(-c2ccccc2)n1,-,5.0,-,-,-,-
CCOC(=O)c1ccc(NC(=O)COc2ccc(CC)cc2)cc1,-,4.9,-,-,-,-
CN(C)c1cccc(Nc2cc(Nc3ccc(N4CCOCC4)cc3)ncn2)c1,-,5.2,-,-,-,-
SMILES,MITF primary,GPR151 ag,FBW7 activator,TEAD-YAP block,GPR151 conf act,GPR119 counter
CN(C(=O)COc1ccc(C(C)(C)C)cc1)C1(C)CCS(=O)(=O)C1 (stereo unspecified),-,5.5,-,-,-,-
COc1ccc(NC(=O)COC(=O)CC2CCCCC2)c([N+](=O)[O-])c1,-,-,-,-,.,.
CCOc1ccc(C2NC(=S)NC3=C2C(=O)CCC3)cc1 (stereo unspecified),-,5.8,-,-,-,-
CCCC(=O)Nc1ccc(C(=O)N2CCN(c3cccc(Cl)c3)CC2)cc1,-,6.3,-,-,-,-
O=C(CC(=O)N/N=C/c1c(F)cccc1Cl)NCCc1ccccc1,-,5.6,-,-,-,-
CCCCNC(=O)/C(=C/c1ccco1)NC(=O)c1ccccc1I,-,9.2,-,-,-,-
CN1CCC(N(C(=O)CCC(=O)O)C2CC2)CC1,-,8.8,-,-,-,-
C=Cc1ccc(Cn2c(C(=O)O)c(CNCCC(C)C)c3ccccc32)cc1,-,-,-,-,.,.
CC(=O)Nc1ccccc1OC(F)F,-,7.1,-,-,-,-
CCS(=O)(=O)N1CCc2ccc(NS(=O)(=O)CC(C)C)cc2C1,-,-,-,-,.,.
O=S(=O)(NCC(c1ccco1)N1CCc2ccccc21)c1ccc(F)cc1 (stereo unspecified),-,9.1,-,-,-,-
CC(C)(C)NC(=O)NC(=O)COC(=O)c1ccc(Cl)c(N)c1,-,-,-,-,.,.
CC(=O)Nc1ccc(Nc2ccnc(Nc3ccncn3)n2)cc1,-,-,-,-,.,.
N#C/C(=C\c1ccccc1Cl)c1ccccc1,-,-,-,-,.,.
CS(=O)(=O)N1CCC(Oc2cccc(C(=O)NCCCOc3cccnc3)c2)CC1,-,5.0,-,-,-,-
Cc1ccc(Nc2nnc(SCC(=O)N3CCCC3)s2)cc1,-,5.6,-,-,-,-
O=C(NCc1ccccc1)c1cccc(-c2cccs2)c1,-,-,-,-,.,.
CCCC1=NN(S(=O)(=O)c2ccc(C)cc2)C(O)(C(F)(F)F)C1 (stereo unspecified),-,5.5,-,-,-,-
CN1CCOCCOCCOCCOCCOCC1,-,6.3,-,-,-,-
CCOC(=O)c1cc([N+](=O)[O-])sc1NC(=O)c1ccc(S(=O)(=O)N2CCCC2)cc1,-,-,-,-,.,.
Cc1nn(-c2ccccc2)c(Cl)c1C(=O)Nc1nnc(COc2ccccc2)s1,-,5.5,-,-,-,-
CCOC(=O)N1CCC(NC(=O)C(=O)CC(=O)c2ccc(OC)cc2)CC1,-,5.4,-,-,-,-
O=C(Nc1ccc(Cl)cc1)c1c2c(nc3ccccc13)-c1ccccc1CC2,-,-,-,-,.,.
Cc1nc2cc(-c3cccc(F)c3)nn2c(NCCN)c1C,-,5.2,-,-,-,-
CCN(CC)S(=O)(=O)c1ccc(S(=O)(=O)c2ccc(S(=O)(=O)N(CC)CC)cc2)cc1,-,5.9,-,-,-,-
O=C(CCCn1nc(-c2ccccc2)c2ccccc21)NCc1ccccn1,-,7.6,-,-,-,-
Cc1cc2ncn(CCC(=O)NC(C)(C)C)c2cc1C,-,5.3,-,-,-,-
Cc1nnc(SCc2ccccc2)[nH]c1=O,-,-,-,-,.,.
